{"source": "PubChem BioAssay (NCATS)", "note": "Values without a mark were called inactive. The rule behind the calls is not given here. Potency is the fitted concentration of half-maximal effect."}
{"system": "HIV-1 nucleocapsid protein NCp7 (binding to TG oligonucleotide)", "experiment": "HIV Nucleocapsid (AID 346);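 note: potency is for inhibitors that block NC binding and lower polarization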", "conditions": "HIV-1 NC / fluorescein-TGTGTGTG probe, fluorescence polarization", "procedure": "NCGC Assay Overview: HIV-1 nucleocapsid protein (HIV-1 NC) is a small (6.5 kDa) basic zinc-finger protein which participates in packaging of viral genomic RNA. The spacing and metal-chelating residues (3 Cys, 1 His) of the Cys-X2-Cys-X4-His-X4-Cys Zn fingers are conserved among all known retroviruses (J. Med. Chem. 1998, 41, 1371-1381). HIV-1 NC was assayed for its binding to the consensus sequence single-stranded 5'-TGTGTGTG. […] High salt was included to increase the stringency of binding and inhibitor screen. Reducing agents and zinc were present to stabilize the nucleocapsid zinc-finger protein.\nNCGC Assay Protocol Summary: Buffer. Hepes pH 7.5, 250mM NaCl, 1uM ZnCl2. 0.004% polyethylene glycol 20000. TCEP (100 uM) and 2-Mercaptoethanol (5 mM), added fresh the day of the experiment. Reagents/Controls. 10 nM TG4xF only in columns 3 and 4 as negative control. 10 nM TG4xF/100 nM HIV-1 NC in columns 1, 2, 5-48. Titration of control compound NSC-13778 (from 20 mM, then 1:2) pin-transferred to column 2. Assay Steps. Two uL of reagents were dispensed to 1536-well Kalypsys black plates. The plates were centrifuged for 1 min at 1000 rpm. Compounds and controls (20 nL) were transferred via Kalypsys PinTool. The plates were incubated for 1 hr at room temperature, and then read on ViewLux (Perkin-Elmer). High-throughput CCD imager using fluorescein polarization filter set and 45 seconds exposure time.", "units": {"Potency": "µM"}}
{"smiles": "c1cncc(CNc2ncnc3ccc(-c4ccoc4)cc23)c1", "Potency": "> 20"}
{"smiles": "O=c1c(-c2cccs2)nc2cncnc2n1Cc1ccccc1", "Potency": "> 20"}
{"smiles": "CN1CCN(c2ncc3ncc(=O)n(C4CC4)c3n2)CC1", "Potency": "> 20"}
{"smiles": "COc1ccc(CNc2ncnc3ccc(-c4cccc(C#N)c4)cc23)c(OC)c1", "Potency": "> 20"}
{"smiles": "O=C(c1csnn1)N1CCC2(CC1)CN(c1ccncc1)C2", "Potency": "> 20"}
{"smiles": "COc1cccc(Nc2ncc3ncc(=O)n(C)c3n2)c1", "Potency": "> 20"}
{"smiles": "N#Cc1cccc(NC(=O)N2CC3(CCN(C(=O)c4cnccn4)CC3)C2)c1", "Potency": "> 20"}
{"smiles": "CNc1ncnc2ccc(-c3ccccc3OC)cc12", "Potency": "> 20"}
{"smiles": "CN(Cc1ccco1)c1ncnc2ccc(-c3cccc(C#N)c3)cc12", "Potency": "> 20"}
{"smiles": "Cn1c(=O)c(-c2cccs2)nc2cnc(N3CCOCC3)nc21", "Potency": "> 20"}
{"smiles": "COc1ccccc1CNc1nc(-c2ccc(N(C)C)cc2)nc2ccccc12", "Potency": "> 20"}
{"smiles": "COc1cccc(Cn2c(=O)cnc3cnc(Oc4cccc(Cl)c4)nc32)c1", "Potency": "> 20"}
{"smiles": "c1cncc(CNc2cc(-c3ccoc3)ncn2)c1", "Potency": "> 20"}
{"smiles": "Cn1cccc1C(=O)N1CCC2(CCN(C(=O)Nc3ccccc3)CC2)CC1", "Potency": "> 20"}
{"smiles": "Cc1nc2cnc(N3CCN(C)CC3)nc2n(CCC#N)c1=O", "Potency": "> 20"}
{"smiles": "COc1cccc(Nc2ncc3nc(C)c(=O)n(C)c3n2)c1", "Potency": "> 20"}
{"smiles": "O=C(c1cccc(F)c1)N1CCC2(CC1)CN(Cc1ccccc1)C2", "Potency": "> 20"}
{"smiles": "CS(=O)(=O)N1CCC2(CCCN(C(c3ccccc3)c3ccccc3)C2)CC1", "Potency": "> 20"}
{"smiles": "c1ccc(Nc2ncnc3ccc(-c4ccc5c(c4)OCO5)cc23)cc1", "Potency": "> 20"}
{"smiles": "O=C(c1cc(C(F)(F)F)cc(C(F)(F)F)c1)N1CCC2(CCCN(c3ccncc3)C2)CC1", "Potency": "> 20"}
{"smiles": "COC(=O)N1CCC2(CCN(C(=O)NC(C)C)CC2)CC1", "Potency": "> 20"}
{"smiles": "CN(C)c1ccc(-c2nccc(NCCN3CCOCC3)n2)cc1", "Potency": "> 20"}
{"smiles": "COc1ccc(-c2nc3cnc(OC)nc3n(Cc3cccc(OC)c3)c2=O)cc1", "Potency": "> 20"}
{"smiles": "COc1ccccc1-c1ccc2ncnc(NCc3ccccc3)c2c1", "Potency": "> 20"}
{"smiles": "CC(=O)N1CCC[C@@]2(CCN(C(=O)Nc3cccc(C#N)c3)C2)C1", "Potency": "> 20"}
{"smiles": "O=C(Oc1ccccc1)N1CCC2(CC1)CN(c1ncccn1)C2", "Potency": "> 20"}
{"smiles": "Cc1noc(C)c1C(=O)N1CCC2(CC1)CN(c1cccc(-c3ccccc3)c1)C2", "Potency": "> 20"}
{"smiles": "CN(C)c1ccc(-c2nc(NC3CCNCC3)c3ccccc3n2)cc1", "Potency": "> 20"}
{"smiles": "CC(=O)N1CCC2(CCCN(c3cccc(-c4ccccc4)c3)C2)CC1", "Potency": "> 20"}
{"smiles": "COc1ccc2[nH]cc(CCNc3ncncc3-c3ccc(N(C)C)cc3)c2c1", "Potency": "> 20"}
{"smiles": "CN(C)C(=O)c1ccc(-c2ccc3ncnc(N4CCOCC4)c3c2)cc1", "Potency": "> 20"}
{"smiles": "N#CCCn1c(=O)c(-c2ccccc2)nc2cnc(Oc3cccc(Cl)c3)nc21", "Potency": "> 20"}
{"smiles": "O=C(Nc1cccc(F)c1)N1CC[C@@]2(CCCNC2)C1", "Potency": "> 20"}
{"smiles": "Cc1noc(C)c1-c1cc(N2CCN(C)CC2)ncn1", "Potency": "> 20"}
{"smiles": "COc1ccccc1CNc1ncncc1-c1ccc2c(c1)OCO2", "Potency": "> 20"}
{"smiles": "COc1ccc(-c2nc3cnc(N4CCOCC4)nc3n(C3CC3)c2=O)cc1", "Potency": "> 20"}
{"smiles": "COCCn1c(=O)c(CCc2ccccc2)nc2cnc(OC)nc21", "Potency": "> 20"}
{"smiles": "COc1cccc(Cn2c(=O)c(CCc3ccccc3)nc3cncnc32)c1", "Potency": "> 20"}
{"smiles": "CC(C)NC(=O)N1CCC2(CC1)CCN(C(=O)c1ccco1)CC2", "Potency": "> 20"}
{"smiles": "CN1CCN(c2ncc3ncc(=O)n(C[C@H]4CCCO4)c3n2)CC1", "Potency": "> 20"}
